Hit rate of the full screen: of about 5,500 compounds, about 2,000 (36%) were called active. Another 18% or so got no clear call; they are omitted. No stated cut-off is given here; in the data, active means normalized growth mostly below about 0.91 (no sharp cut-off); inconclusive means no clear call, values can overlap the other calls; inactive means mostly above about 0.92. The list shows a part of the results.
Assay: chemical genetic growth profiling, strain panel (AID 1159580);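 further: tested at 20 µM; growth read once vehicle control cultures reached saturation at 30 °C; 1 = growth at the plate median or of vehicle wells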
Details: S. cerevisiae deletion strains, growth OD

Measured: normalized growth

CCCCCCCCCCC/C=C\C(C)(C)/C=C\CCCC(=O)O
inactive: locus YAL040C, strain CLN3, stronger effect = lower value 1.02 | locus YCL061C, strain MRC1 (second series), stronger effect = lower value 1.04 | locus YDR150W, strain NUM1, stronger effect = lower value 1.01 | locus YDR363W, strain ESC2, stronger effect = lower value 1.04 | locus YER002W, strain NOP16, stronger effect = lower value 1.04 | locus YJR075W, strain HOC1, stronger effect = lower value 1.02 | locus YMR263W, strain SAP30, stronger effect = lower value 1.03 | locus YMR307W, strain GAS1, stronger effect = lower value 0.974 | locus YNL128W, strain TEP1, stronger effect = lower value 0.996 | locus YNL153C, strain GIM3, stronger effect = lower value 0.967 | locus YNL175C, strain NOP13, stronger effect = lower value 1.01 | locus YNL197C, strain WHI3, stronger effect = lower value 0.985 | locus YNL224C, strain SQS1, stronger effect = lower value 1 | locus YNL322C, strain KRE1, stronger effect = lower value 1.02 | locus YOR083W, strain WHI5 (second series), stronger effect = lower value 0.965 | locus YPL055C, strain LGE1, stronger effect = lower value 1.08
